# Source: the supplement of paper PMC10849652
# About 8,800 targets were measured; listed, in parts, are those with a hit and a random draw of the rest. About 0.5% of all pairs of compound and target were hits. A number with no mark means an inactive call.
# Compound: CC1=C(C=C(C=C1)NC(=O)C2=CC(=CC=C2)N(C)C)NC(=O)C3=CC=C(C=C3)O
# Assay: log2 fold change, soluble protein after heating vs DMSO (PISA); higher = thermal stabilisation; K562 lysate, 10 uM; active = over 0.2 and 3.5 SD of the protein, either way, in both replicates (recomputed)
# How it was run: (§1)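 Following dounce homogenisation of K562 pellets in PBS pH 7.4 with 1 mM MgCl2, crude extract at 1 mg/mL protein was incubated for 30 min with 10 μM compound. Aliquots were then heated for 3 min over 48°C-58°C and pooled, NP-40 was added to 0.5% at 4°C, and soluble protein was recovered as the supernatant at 21,000xg for 90 min. Channel-sum-equalised TMTpro 16plex LC-MS/MS quantified this protein. Each value, from duplicates, is a log-two fold change in thermal stability relative to solvent controls.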
# Chain of UniProt A4D1P6 (A4D1P6 whole entry, looked up): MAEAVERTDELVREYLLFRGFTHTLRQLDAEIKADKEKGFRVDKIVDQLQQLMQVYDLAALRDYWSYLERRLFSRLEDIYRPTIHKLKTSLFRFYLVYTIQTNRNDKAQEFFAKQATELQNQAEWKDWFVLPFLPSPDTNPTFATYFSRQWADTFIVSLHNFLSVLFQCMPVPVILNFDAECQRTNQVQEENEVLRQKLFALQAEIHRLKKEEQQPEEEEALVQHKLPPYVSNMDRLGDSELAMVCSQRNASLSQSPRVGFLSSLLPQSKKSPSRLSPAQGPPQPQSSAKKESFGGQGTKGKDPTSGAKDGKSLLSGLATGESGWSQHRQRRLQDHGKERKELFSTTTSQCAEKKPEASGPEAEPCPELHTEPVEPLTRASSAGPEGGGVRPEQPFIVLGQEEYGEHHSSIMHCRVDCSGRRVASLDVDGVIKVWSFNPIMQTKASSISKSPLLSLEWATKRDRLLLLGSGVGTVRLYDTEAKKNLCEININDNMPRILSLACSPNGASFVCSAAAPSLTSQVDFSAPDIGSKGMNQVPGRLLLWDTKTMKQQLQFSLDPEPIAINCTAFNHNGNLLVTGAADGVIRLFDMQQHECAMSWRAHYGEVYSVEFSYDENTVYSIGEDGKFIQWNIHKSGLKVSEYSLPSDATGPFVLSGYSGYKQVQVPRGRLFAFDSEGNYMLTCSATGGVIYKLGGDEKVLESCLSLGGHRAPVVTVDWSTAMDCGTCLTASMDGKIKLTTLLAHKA
# Chain of UniProt P40818 (P40818 whole entry, looked up): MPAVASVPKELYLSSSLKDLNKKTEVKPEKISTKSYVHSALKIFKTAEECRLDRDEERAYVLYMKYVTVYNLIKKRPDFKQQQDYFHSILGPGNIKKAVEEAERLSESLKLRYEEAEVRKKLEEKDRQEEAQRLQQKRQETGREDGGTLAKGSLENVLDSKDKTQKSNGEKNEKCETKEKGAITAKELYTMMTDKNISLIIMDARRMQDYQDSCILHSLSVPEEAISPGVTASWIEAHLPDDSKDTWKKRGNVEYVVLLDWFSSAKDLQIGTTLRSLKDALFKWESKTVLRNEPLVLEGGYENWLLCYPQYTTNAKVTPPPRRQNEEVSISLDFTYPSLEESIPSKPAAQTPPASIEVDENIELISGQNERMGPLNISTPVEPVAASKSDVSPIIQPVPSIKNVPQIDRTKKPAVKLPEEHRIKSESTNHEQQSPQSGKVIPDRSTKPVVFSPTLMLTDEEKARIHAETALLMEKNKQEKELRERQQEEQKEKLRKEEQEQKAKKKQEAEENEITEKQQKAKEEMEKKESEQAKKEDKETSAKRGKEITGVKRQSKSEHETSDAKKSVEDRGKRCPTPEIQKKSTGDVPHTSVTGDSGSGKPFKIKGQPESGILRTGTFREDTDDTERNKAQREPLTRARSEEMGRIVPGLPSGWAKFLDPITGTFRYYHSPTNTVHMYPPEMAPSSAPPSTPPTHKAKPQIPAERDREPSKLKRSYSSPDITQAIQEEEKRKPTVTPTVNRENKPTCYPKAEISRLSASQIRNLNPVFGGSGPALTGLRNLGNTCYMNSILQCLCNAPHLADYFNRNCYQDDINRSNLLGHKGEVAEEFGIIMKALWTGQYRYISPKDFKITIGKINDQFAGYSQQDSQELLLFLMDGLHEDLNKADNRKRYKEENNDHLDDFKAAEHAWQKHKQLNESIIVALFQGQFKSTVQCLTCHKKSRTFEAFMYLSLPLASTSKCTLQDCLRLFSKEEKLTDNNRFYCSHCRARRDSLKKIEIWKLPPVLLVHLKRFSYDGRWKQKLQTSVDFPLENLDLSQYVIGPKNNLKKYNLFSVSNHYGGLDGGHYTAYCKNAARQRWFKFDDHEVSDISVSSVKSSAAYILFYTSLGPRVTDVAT
# Chain of UniProt Q08AM6 (Q08AM6 whole entry, looked up): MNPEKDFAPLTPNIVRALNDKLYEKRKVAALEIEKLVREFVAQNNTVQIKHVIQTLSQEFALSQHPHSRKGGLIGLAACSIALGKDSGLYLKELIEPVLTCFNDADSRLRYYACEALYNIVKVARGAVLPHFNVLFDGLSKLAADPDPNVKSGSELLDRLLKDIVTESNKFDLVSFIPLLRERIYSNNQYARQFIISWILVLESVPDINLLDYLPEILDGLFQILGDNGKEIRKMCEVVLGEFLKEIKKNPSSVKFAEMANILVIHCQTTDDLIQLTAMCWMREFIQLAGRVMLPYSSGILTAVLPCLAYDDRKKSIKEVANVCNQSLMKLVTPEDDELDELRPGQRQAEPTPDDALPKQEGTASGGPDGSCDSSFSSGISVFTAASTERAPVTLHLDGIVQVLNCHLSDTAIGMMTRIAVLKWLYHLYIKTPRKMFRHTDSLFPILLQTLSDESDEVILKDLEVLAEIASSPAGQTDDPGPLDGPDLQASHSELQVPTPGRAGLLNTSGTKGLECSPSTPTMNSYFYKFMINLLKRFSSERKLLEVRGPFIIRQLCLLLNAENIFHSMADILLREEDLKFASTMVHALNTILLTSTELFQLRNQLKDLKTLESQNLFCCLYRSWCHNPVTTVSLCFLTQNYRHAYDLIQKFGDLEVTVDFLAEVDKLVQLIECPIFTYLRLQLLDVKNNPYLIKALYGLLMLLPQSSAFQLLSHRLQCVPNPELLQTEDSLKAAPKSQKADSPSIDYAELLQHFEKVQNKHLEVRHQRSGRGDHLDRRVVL
# Chain of UniProt Q9HCS7 (Q9HCS7 whole entry, looked up): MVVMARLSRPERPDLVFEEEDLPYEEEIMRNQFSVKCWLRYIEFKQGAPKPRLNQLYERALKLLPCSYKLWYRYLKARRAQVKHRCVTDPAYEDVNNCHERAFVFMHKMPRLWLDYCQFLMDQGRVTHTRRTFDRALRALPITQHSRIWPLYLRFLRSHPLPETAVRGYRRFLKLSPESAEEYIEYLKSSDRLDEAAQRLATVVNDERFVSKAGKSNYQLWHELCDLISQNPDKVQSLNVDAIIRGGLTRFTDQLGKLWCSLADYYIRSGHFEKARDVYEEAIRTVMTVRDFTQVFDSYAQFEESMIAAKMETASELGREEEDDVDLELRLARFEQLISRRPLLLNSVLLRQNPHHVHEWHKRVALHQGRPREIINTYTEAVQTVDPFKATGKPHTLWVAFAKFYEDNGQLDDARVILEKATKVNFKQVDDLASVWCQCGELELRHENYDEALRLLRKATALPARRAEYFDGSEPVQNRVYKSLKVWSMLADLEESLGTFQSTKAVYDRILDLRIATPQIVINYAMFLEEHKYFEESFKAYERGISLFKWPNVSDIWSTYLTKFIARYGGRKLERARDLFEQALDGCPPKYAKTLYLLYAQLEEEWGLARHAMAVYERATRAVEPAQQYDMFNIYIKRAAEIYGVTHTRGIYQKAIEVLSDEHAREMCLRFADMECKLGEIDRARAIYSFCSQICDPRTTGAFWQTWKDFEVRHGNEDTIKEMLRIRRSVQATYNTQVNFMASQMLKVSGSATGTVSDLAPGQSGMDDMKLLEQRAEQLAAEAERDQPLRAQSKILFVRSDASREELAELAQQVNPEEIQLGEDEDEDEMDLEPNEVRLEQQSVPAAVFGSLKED
# Chain of UniProt Q9H269 (Q9H269 whole entry, looked up): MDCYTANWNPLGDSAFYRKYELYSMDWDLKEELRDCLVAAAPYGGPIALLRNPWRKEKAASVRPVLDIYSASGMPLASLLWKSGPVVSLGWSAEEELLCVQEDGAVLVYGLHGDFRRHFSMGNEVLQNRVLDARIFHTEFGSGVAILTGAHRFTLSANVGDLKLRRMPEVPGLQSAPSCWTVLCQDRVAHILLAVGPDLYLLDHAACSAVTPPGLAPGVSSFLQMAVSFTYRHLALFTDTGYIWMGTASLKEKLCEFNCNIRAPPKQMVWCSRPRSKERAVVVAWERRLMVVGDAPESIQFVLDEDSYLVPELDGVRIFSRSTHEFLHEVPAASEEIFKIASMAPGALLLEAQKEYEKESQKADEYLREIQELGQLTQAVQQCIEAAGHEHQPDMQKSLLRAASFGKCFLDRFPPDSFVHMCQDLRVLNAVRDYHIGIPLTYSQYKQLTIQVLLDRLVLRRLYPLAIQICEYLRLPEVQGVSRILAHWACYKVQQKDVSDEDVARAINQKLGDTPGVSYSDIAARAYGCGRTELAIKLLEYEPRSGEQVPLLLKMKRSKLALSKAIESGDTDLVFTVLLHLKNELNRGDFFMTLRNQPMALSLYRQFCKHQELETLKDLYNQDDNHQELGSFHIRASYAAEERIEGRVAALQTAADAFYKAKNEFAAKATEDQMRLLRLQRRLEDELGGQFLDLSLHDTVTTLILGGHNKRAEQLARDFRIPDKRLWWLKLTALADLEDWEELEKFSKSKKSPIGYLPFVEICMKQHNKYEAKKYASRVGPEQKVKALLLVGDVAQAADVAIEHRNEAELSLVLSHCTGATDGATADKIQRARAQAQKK
# Chain of UniProt Q9NWK9 (Q9NWK9 whole entry, looked up): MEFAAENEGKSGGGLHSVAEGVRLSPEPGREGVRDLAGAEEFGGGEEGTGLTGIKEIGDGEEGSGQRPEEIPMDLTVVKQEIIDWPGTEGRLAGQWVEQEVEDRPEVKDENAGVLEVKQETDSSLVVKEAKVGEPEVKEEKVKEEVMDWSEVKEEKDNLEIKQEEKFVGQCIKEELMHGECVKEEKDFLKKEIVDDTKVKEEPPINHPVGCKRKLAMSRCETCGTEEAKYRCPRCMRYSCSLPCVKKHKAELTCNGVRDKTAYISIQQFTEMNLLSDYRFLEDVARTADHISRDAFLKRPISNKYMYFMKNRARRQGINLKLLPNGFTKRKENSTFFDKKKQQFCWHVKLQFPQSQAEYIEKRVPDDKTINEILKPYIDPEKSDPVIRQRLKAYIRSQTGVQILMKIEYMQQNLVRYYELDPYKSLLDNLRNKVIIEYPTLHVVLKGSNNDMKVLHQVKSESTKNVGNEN
# Chain of UniProt O00258 (O00258 whole entry, looked up): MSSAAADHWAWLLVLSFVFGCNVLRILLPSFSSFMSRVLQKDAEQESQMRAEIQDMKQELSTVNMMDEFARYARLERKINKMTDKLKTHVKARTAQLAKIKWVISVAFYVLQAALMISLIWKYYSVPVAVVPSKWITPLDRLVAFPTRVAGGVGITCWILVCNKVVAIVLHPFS
row,Target,log2 fold change
1,USP9X (UniProt Q93008),0.043
2,ZMYM1 (UniProt Q5SVZ6),-0.007
3,ZNF598 isoform 3 (UniProt Q86UK7),-0.004
4,VAV1 (UniProt P15498),0.046
5,WDR7 (UniProt Q9Y4E6),-0.06
6,VPS11 (UniProt Q9H270),-0.03
7,ZNF318 (UniProt Q5VUA4),0.046
8,VAC14 (UniProt Q08AM6),0.039
9,VPS41 (UniProt P49754),0.047
10,ZNHIT6 (UniProt Q9NWK9),0.018
11,ZZEF1 (UniProt O43149),0.009
12,VPS16 (UniProt Q9H269),0.031
13,ZHX1 (UniProt Q9UKY1),0.024
14,ZC3H13 (UniProt Q5T200),-0.01
15,VRK1 (UniProt Q99986),0.018
16,VPS54 (UniProt Q9P1Q0),0.066

row,Target,log2 fold change
1,WDR45 isoform 2 (UniProt Q9Y484),-0.014
2,XAB2 (UniProt Q9HCS7),0.03
3,YTHDF3 (UniProt Q7Z739),0.009
4,XPO6 (UniProt Q96QU8),0.062
5,WRB (UniProt O00258),-0.004
6,XPOT (UniProt O43592),0.007
7,VPS18 (UniProt Q9P253),-0.041
8,WDR3 (UniProt Q9UNX4),-0.001
9,USP8 (UniProt P40818),0.018
10,ZFPM1 (UniProt Q8IX07),0
11,VRK2 (UniProt Q86Y07),0.023
12,WDR91 (UniProt A4D1P6),0.043
13,WDR20 isoform 7 (UniProt Q8TBZ3),-0.003
14,YRDC (UniProt Q86U90),0.007
15,UQCRC2 (UniProt P22695),0.003

# Compound: CC1=CC=C(C=C1)SC2=C3C=C(SC3=CN=C2)C(=O)N
# Assay: as above
# How it was run: as §1
row,Target,log2 fold change
1,USP9X (UniProt Q93008),0.011
2,ZMYM1 (UniProt Q5SVZ6),-0.011
3,ZNF598 isoform 3 (UniProt Q86UK7),0
4,VAV1 (UniProt P15498),0.082
5,WDR7 (UniProt Q9Y4E6),-0.013
6,VPS11 (UniProt Q9H270),-0.002
7,ZNF318 (UniProt Q5VUA4),0.083
8,VAC14 (UniProt Q08AM6),-0.034
9,VPS41 (UniProt P49754),0.013
10,ZNHIT6 (UniProt Q9NWK9),-0.029
11,ZZEF1 (UniProt O43149),-0.005
12,VPS16 (UniProt Q9H269),0
13,ZHX1 (UniProt Q9UKY1),-0.013
14,ZC3H13 (UniProt Q5T200),-0.022
15,VRK1 (UniProt Q99986),0.003
16,VPS54 (UniProt Q9P1Q0),-0.037

row,Target,log2 fold change
1,WDR45 isoform 2 (UniProt Q9Y484),-0.036
2,XAB2 (UniProt Q9HCS7),-0.024
3,YTHDF3 (UniProt Q7Z739),0.096
4,XPO6 (UniProt Q96QU8),-0.006
5,WRB (UniProt O00258),-0.024
6,XPOT (UniProt O43592),0.018
7,VPS18 (UniProt Q9P253),0.009
8,WDR3 (UniProt Q9UNX4),0.03
9,USP8 (UniProt P40818),0.009
10,ZFPM1 (UniProt Q8IX07),-0.026
11,VRK2 (UniProt Q86Y07),0.149
12,WDR91 (UniProt A4D1P6),0.002
13,WDR20 isoform 7 (UniProt Q8TBZ3),0.014
14,YRDC (UniProt Q86U90),0.008
15,UQCRC2 (UniProt P22695),-0.013
